# Assay results taken from PubChem BioAssay.
# Active and inactive are the calls of the source.
# Assays:
# [1] = binders of probe aFSTL3 on microarray, primary screen, stem cell growth factor project, biochemical, small-molecule microarray, fluorescence 635/667 (AID 1064); settings: higher = more signal;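 also: measures binding of the biotinylated anti-FSTL3 antibody to printed compounds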
# [2] = binders from COS7 lysate, DM2A8 probe, primary screen, torsin A project, cell lysate, small-molecule microarray, fluorescence 635/667 (AID 1065); settings: higher = more signal, COS7 lysate expressing mutant human TOR1A
# [3] = binders of probe aFGF2 on microarray, primary screen, stem cell growth factor project, biochemical, small-molecule microarray, fluorescence 635/667 (AID 1067); settings: higher = more signal;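 also: measures binding of biotinylated aFGF2 protein to printed compounds on slides; z-score merges feature fluorescence and signal-to-noise across triplicate slides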
# [4] = binders of probe aFGF10 on microarray, primary screen, stem cell growth factor project, biochemical, small-molecule microarray, fluorescence 635/667 (AID 1071); settings: higher = more signal;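 also: score merges 667 nm spot intensity and signal to noise from triplicate slides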
# [5] = target: Neurogenic locus notch homolog protein 2 (Homo sapiens) (UniProt Q04721); assay: Notch2 binders on small-molecule microarrays, primary screen, biochemical, small-molecule microarray, 635 nm fluorescence, stem cell growth factors (AID 1073); settings: Notch2 binding, higher = more signal
# Neurogenic locus notch homolog protein 2 (Homo sapiens), sequence (Q04721 whole entry, looked up, canonical isoform): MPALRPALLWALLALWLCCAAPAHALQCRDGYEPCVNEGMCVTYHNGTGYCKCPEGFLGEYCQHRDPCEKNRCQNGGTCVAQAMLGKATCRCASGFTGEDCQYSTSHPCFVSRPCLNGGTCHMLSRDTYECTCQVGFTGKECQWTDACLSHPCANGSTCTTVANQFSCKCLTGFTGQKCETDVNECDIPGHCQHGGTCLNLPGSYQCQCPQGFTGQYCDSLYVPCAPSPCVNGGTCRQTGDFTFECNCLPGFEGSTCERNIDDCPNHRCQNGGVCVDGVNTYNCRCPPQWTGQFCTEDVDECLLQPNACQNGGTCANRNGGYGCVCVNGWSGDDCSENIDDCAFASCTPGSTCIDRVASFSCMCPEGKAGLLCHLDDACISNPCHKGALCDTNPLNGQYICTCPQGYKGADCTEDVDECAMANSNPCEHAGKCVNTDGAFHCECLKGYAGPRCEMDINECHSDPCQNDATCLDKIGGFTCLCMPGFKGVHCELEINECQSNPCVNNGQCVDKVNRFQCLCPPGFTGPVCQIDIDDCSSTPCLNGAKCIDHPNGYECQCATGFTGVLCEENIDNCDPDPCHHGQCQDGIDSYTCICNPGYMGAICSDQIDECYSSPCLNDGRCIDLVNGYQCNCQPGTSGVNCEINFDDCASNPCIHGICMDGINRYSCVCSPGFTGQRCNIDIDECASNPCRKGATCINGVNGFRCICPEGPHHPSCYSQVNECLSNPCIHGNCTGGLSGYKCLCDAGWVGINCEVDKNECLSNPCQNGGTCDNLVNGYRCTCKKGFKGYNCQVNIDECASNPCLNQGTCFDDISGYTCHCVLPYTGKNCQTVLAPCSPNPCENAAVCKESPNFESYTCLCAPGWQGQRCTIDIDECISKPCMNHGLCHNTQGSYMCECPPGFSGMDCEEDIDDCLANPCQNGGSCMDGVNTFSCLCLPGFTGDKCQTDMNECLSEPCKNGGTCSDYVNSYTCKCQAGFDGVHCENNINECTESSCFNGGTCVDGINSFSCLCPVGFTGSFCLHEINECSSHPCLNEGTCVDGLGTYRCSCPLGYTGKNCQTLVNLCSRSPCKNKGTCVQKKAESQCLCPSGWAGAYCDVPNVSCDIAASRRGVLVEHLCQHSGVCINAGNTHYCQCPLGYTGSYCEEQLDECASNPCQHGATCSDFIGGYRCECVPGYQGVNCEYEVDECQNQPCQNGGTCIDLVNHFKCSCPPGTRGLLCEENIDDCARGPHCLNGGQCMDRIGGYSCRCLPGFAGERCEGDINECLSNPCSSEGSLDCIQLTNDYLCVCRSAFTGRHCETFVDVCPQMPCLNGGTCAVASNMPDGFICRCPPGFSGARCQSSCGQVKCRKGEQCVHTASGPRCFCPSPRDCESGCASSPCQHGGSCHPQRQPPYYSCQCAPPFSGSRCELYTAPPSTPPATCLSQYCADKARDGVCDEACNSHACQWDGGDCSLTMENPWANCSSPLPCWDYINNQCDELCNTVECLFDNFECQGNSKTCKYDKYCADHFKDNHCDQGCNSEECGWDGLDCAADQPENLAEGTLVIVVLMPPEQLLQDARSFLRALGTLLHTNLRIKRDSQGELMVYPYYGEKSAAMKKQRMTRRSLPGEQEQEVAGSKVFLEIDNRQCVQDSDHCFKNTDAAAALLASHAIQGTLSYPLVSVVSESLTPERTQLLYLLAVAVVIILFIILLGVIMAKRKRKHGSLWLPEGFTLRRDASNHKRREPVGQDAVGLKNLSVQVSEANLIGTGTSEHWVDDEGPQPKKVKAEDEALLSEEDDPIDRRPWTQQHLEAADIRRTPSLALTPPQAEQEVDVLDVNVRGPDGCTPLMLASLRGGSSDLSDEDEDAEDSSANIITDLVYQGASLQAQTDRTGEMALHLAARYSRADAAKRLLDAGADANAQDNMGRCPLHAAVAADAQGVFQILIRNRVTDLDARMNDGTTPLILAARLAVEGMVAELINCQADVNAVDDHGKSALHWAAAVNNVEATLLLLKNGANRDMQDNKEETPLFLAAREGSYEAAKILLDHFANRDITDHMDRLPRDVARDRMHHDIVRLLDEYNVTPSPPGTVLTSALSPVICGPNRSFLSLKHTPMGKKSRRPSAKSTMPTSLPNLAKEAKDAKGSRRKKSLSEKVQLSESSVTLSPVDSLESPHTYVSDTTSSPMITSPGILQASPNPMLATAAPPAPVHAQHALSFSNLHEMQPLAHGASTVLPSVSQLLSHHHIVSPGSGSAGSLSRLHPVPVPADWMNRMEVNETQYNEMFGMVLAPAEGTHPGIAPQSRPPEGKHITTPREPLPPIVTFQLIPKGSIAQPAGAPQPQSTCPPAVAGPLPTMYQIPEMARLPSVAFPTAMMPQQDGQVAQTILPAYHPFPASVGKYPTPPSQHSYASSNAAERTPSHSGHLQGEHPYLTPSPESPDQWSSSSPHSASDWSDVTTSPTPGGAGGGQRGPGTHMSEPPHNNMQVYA
# [6] = target: Pro-neuregulin-1, membrane-bound isoform (Homo sapiens) (UniProt Q02297); assay: NRG1 binders on small-molecule microarrays, primary screen, psychiatric disease protein project, biochemical, small-molecule microarray, fluorescence 635/667 (AID 1075); settings: NRG1 binding, 635 nm fluorescence, higher = more signal;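 also: score combines 667 nm spot fluorescence with signal to noise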
# Pro-neuregulin-1, membrane-bound isoform (Homo sapiens), sequence (Q02297 whole entry, looked up, the tested form may be a part, canonical isoform): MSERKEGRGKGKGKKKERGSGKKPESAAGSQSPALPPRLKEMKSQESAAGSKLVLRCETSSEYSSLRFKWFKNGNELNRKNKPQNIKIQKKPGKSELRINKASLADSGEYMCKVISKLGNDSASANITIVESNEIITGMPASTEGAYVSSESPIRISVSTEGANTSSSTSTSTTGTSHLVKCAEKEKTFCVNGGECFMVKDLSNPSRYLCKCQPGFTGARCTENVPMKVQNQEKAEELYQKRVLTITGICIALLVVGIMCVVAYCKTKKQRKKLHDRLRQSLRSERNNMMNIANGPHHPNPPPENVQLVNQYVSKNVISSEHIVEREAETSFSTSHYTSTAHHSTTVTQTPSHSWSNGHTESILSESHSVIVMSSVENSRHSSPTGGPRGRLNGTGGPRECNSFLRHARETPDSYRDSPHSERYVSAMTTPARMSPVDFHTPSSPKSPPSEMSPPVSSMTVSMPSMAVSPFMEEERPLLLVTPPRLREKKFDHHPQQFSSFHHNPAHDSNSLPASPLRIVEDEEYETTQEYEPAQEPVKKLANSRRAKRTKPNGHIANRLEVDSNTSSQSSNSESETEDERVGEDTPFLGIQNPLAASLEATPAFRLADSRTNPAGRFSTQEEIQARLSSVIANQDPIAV
# [7] = test system: Neuregulin-1 EGF-like domain; assay: binders of neuregulin-1 EGF-like domain, primary screen, biochemical, small-molecule microarray, 635 nm fluorescence (AID 1081); settings: small-molecule microarray binding, higher = more signal;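 also: binding of the protein to compounds printed on small-molecule microarray slides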
# [8] = FRG1 promoter luciferase signal modulators, primary screen, FRG1 inhibition for FSHD, cell-based, C2C12 myotubes, firefly/Renilla luciferase, luminescence (AID 1084); settings: higher = more signal, called active from +8 up or from −8 down
# [9] = binders of probe aFST on microarray, primary screen, stem cell growth factor project, biochemical, small-molecule microarray, fluorescence 635/667 (AID 1086); settings: higher = more signal;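 also: score merges 667 nm fluorescence with signal-to-noise of each printed compound spot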
# [10] = binders of probe aHhip on microarray, primary screen, stem cell growth factor project, biochemical, small-molecule microarray, fluorescence 635/667 (AID 1087); settings: higher = more signal;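 also: score merges spot fluorescence at 667nm with spot signal to noise ratio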
SMILES,composite z-score [1],composite z-score [2],composite z-score [3],composite z-score [4],composite z-score [5],composite z-score [6],composite z-score [7],z-score [8],composite z-score [9],composite z-score [10]
COC(=O)[C@@]1(Cc2ccc(F)cc2)[C@H]2c3cc(C(=O)N(C)C)n(Cc4cccc5ccccc45)c3C[C@H]2CN1C(=O)c1ccccc1,1.84,1.71,0.398,1.16,0.77,1.13,1.33,0.255 (inactive),0.697,0.727
CCCCCN1CC=CC23O[C@@H]4/C=C\CCCOC(=O)C4[C@H]2C(=O)N(CCO)[C@@H]3C1=O (stereo not given in full),0.0382,0.351,-0.133,-0.148,-0.326,0.913,1.5,-0.345 (inactive),-0.345,-0.223
CN(C)CCCCCCNC(=O)[C@@H]1C[C@@H]2C(=O)N[C@@H](CCCC[N+](C)(C)C)C(=O)N2[C@@H]1c1cccc(OCCO)c1,0.516,0.869,-0.0707,-0.431,-0.558,-0.538,0.801,3.98 (inactive),-0.516,-0.333
COC(=O)C(CC#Cc1ccc2c(c1)[C@]1(C(=O)N2)[C@H](c2ccc(OCCO)cc2)N2[C@H](c3ccccc3)[C@H](c3ccccc3)OC(=O)[C@H]2[C@@H]1C(N)=O)C(=O)OC,0.0757,0.268,0.187,0.489,0.0619,1.26,1.17,2.1 (inactive),-0.0778,0.0826
[N-]=[N+]=NCc1ccccc1[C@H]1OC(c2ccc(OCCCO)cc2)=N[C@@]1(Cc1ccccc1N=[N+]=[N-])C(=O)N1CCOCC1,0.439,-0.154,0.156,0.383,1.55,1.96,1.21,-1.31 (inactive),1.07,-0.0994
C=CC[C@]1(C(=O)NCC(O)CO)N=C(c2ccc(OCCCO)cc2)O[C@H]1c1ccccc1CN=[N+]=[N-] (stereo not given in full),1,1.23,-0.0316,0.36,-0.757,0.323,1.23,-0.27 (inactive),0.267,0.189
C=CC[C@]1(C(N)=O)N=C(c2ccc(OCCCO)cc2)O[C@H]1c1ccccc1N=[N+]=[N-],0.951,-0.385,0.087,0.672,0.737,1.8,1.06,2.63 (inactive),1.69,-0.306
CN(C)C(=O)[C@]1(CCS(=O)(=O)c2ccccc2)N=C(c2ccc(OCCCO)cc2)O[C@@H]1c1ccccc1CN=[N+]=[N-],0.04,-0.313,0.0308,0.849,1.55,1.14,1.29,-0.882 (inactive),1.07,-0.0994
C=C(CCCC)/C(=C/C[C@@H](OC(C)=O)c1cccc(OCCO)c1)c1cc(C(=O)OC)ccc1OC,0.289,-0.0739,-0.14,0.222,0.0199,0.361,0.31,0.942 (inactive),-0.0258,-0.0618
COCCOC(=O)N1C(=O)[C@@]2(c3cc(C#CCC(C(=O)OC)C(=O)OC)ccc31)[C@H](c1ccc(O)cc1)N1[C@H](c3ccccc3)[C@H](c3ccccc3)OC(=O)[C@H]1[C@@H]2C(=O)N1CCc2cc(OC)c(OC)cc2C1,0.0804,0.838,-0.0538,0.818,1.21,1.04,1.14,0.336 (inactive),0.186,0.224
[N-]=[N+]=NCc1ccccc1C[C@@]1(C(=O)NCCN2CCOCC2)N=C(c2ccc(OCCCO)cc2)O[C@@H]1c1ccccc1,-0.0252,-0.539,-0.0514,0.246,0.266,1.12,1.28,-3.05 (inactive),0.804,-0.0994
CCOC(=O)C1=C[C@@H](C(C)(C)C)N(S(=O)(=O)c2ccc(C)cc2)[C@H]1c1ccc(OC)cc1,-0.491,-0.103,0.0111,0.726,1.56,0.348,1.19,-3.35 (inactive),0.525,-0.212
COc1cc2c(cc1OC)CN(C(=O)[C@@H]1[C@H]3C(=O)O[C@H](c4ccccc4)[C@H](c4ccccc4)N3[C@H](c3ccc(O)cc3)[C@@]13C(=O)Nc1ccc(C#CC4=CCCCC4)cc13)CC2,0.105,0.576,-0.0899,0.864,1.48,0.347,1.13,0.561 (inactive),0.588,0.0479
CCOC(=O)C[C@H]1[C@H](OC(=O)c2ccc(-c3ccccc3)cc2)[C@@H](NC(=O)c2ccc(-c3ccccc3)cc2)c2cc(OCCCO)ccc2N1C(=O)c1ccccc1,-0.326,0.254,-0.0317,0.573,0.528,0.534,0.905,-0.281 (inactive),0.627,-0.213
COCCOC(=O)N1C(=O)[C@@]2(c3cc(C#CCNC(N)=O)ccc31)[C@H](C(N)=O)[C@H]1C(=O)O[C@H](c3ccccc3)[C@H](c3ccccc3)N1[C@@H]2c1ccc(O)cc1,-0.0585,0.0947,-0.0899,0.29,-0.148,0.0637,0.235,-0.329 (inactive),0.0377,-0.287
CC(C)C(=C=CC[C@H](O)c1cccc(OCCO)c1)C[C@H](O)c1ccccn1,-0.242,-0.243,-0.166,0.016,-0.0938,-0.272,1.05,-0.29 (inactive),-0.0565,-0.0645
C=CC[C@H](O)c1ccc(O)c(F)c1,0.226,-1.35,-0.076,-0.819,-1.73,-0.676,-0.502,1.17 (inactive),-1.39,0.414
COCCOC(=O)N1C(=O)[C@@]2(c3cc(C#CCC(C(=O)OC)C(=O)OC)ccc31)[C@H](C(N)=O)[C@H]1C(=O)O[C@H](c3ccccc3)[C@H](c3ccccc3)N1[C@@H]2c1ccccc1OCCO,-0.453,-0.413,-0.152,0.47,0.937,0.555,1.19,-1.3 (inactive),0.6,-0.0618
COC(=O)[C@@]1(Cc2ccc(F)cc2)[C@H]2c3cc(C(=O)N4CCCC4)n(CCSCCO)c3C[C@H]2CN1C(=O)c1ccccc1,0.349,-0.366,0.157,0.359,1.53,1.82,1.32,-0.0476 (inactive),1.21,-0.174
COCCCNC(=O)[C@@]1(Cc2ccccc2I)c2ccccc2C(=O)N(Cc2ccccc2C(F)(F)F)[C@H]1c1ccc(CO)cc1,0.088,0.395,-0.0232,-0.283,-1.01,0.988,1.05,-1.78 (inactive),0.341,0.0826
COc1cccc(C)c1NC(=O)O[C@H]1[C@H](OC(=O)Nc2ccccc2)[C@@H](OC(=O)Nc2ccccc2)[C@@H](OC)O[C@@H]1CO,-0.0439,0.639,0.0811,1.06,1.48,1.81,1.46,0.91 (inactive),0.837,0.149
COc1ccc(C(=O)Nc2ccc(CN3C(=O)[C@@]4(O[C@@H](CC(=O)N(CCO)Cc5ccccc5)[C@H]([Si](C)(C)c5ccc(OC)cc5)[C@H]4C)c4ccccc43)cc2)cc1,-0.0679,0.378,-0.135,0.086,-0.769,0.984,0.921,-2.13 (inactive),-0.263,-0.0074
CO[C@H]1O[C@H](CO)[C@@H](OC(=O)CCc2ccccc2)[C@@H]2OC(=O)[C@@H](Cc3ccc4ccccc4c3)C/C=C/C[C@H](Cc3ccc4ccccc4c3)C(=O)O[C@@H]12,-0.129,0.693,-0.179,-0.0304,-0.641,0.617,-0.127,-1.72 (inactive),-0.354,-0.0994
CCCCC(=C=CC[C@@H](O)c1ccccc1OCCO)C[C@@H](O)c1ccccn1,0.0106,0.362,-0.102,0.23,0.418,0.69,0.327,-1.14 (inactive),-0.0288,-0.0645
CC1(C)OB(/C=C\CC(OC(=O)c2ccncc2)c2ccccc2)OC1(C)C (stereo not given),2.93,0.214,0.0262,-1.4,-1.48,0.852,0.181,1.99 (inactive),-0.0939,-0.0296
C=CCNC(=O)[C@H]1[C@@H]2C(=O)O[C@@H](c3ccccc3)[C@@H](c3ccccc3)N2[C@@H](c2ccc(O)cc2)[C@]12C(=O)N(C(=O)OCCOC)c1ccc(C#Cc3ccc(OC)cc3)cc12,0.165,0.383,0.0106,0.978,0.759,0.788,0.995,0.75 (inactive),0.307,-0.0672
Cc1c(NC(=O)/C(C#N)=C/C=C/c2ccc([N+](=O)[O-])cc2)c(=O)n(-c2ccccc2)n1C,-0.309,0.129,-0.0718,0.906,1.63,1.65,1.25,3.34 (inactive),0.854,-0.0867
CC(C)(C)OC(=O)CC[C@@]1(C(N)=O)N=C(c2ccc(OCCCO)cc2)O[C@@H]1c1ccccc1CN=[N+]=[N-],0.389,0.87,0.153,0.712,1.57,1.28,1.44,4.09 (inactive),1.47,0.452
